ST2 IL33 inh = IL1RL1 inhibition. inhibition, % for hits at 17 µM. AID 1259354. Q01638. AlphaLISA ST2-Fc/biotin-IL-33 interaction, 1 h. 2.3% of 78,000 active; in the data active means inhibition above about 30%
Target sequence (Q01638 whole entry, looked up): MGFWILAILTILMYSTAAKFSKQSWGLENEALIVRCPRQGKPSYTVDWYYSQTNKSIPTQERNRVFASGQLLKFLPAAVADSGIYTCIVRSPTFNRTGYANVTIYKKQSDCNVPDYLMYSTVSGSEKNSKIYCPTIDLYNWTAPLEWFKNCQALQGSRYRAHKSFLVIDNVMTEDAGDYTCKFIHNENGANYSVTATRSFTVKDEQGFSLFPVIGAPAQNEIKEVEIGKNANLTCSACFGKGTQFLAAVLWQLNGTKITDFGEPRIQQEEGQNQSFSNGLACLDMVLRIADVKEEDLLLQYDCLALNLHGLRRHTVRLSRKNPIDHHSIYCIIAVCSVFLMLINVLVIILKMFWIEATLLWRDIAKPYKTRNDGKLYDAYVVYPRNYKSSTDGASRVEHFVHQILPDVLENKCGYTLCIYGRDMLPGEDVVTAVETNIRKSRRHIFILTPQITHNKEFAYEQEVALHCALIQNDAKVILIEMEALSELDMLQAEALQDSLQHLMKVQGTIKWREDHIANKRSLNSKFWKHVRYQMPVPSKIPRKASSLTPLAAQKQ
* hit, by the source's call; i = inactive; ! = not active in a repeat. This excerpt belongs to a sample that is enriched for hits.

SMILES	ST2 IL33 inh
O=C(O)COc1ccc(C=C2C(=O)c3ccccc3C2=O)cc1Cl	i
O=S(=O)(c1ccc(Br)cc1)N1CCC(Cc2ccccc2)CC1	i
COCC(=O)Nc1cc(C(=O)N(C)C2CCCCC2)c2c(c1)ncn2Cc1ccc(F)cc1	i
COc1cc2ccc(=O)oc2c(O)c1O[C@@H]1O[C@H](CO)[C@@H](O)[C@H](O)[C@H]1O	i
O=C1C(NC2CCCCC2)=C(N2CCOCC2)C(=O)c2ccccc21	73%*
COc1ccc(N(C(C)C(N)=O)S(C)(=O)=O)cc1 (stereo not drawn)	i
O=C1C2C3C=CC(C3)C2C(=O)N1c1ccc(F)c(Cl)c1 (stereo not drawn)	i
CCOc1ccc(C(=O)Nc2cc(-c3nc4ncccc4o3)ccc2C)cc1	i
N#Cc1cccc(NC(=O)N2Cc3[nH]cnc3C[C@H]2c2nc(-c3ccc4ccccc4c3)no2)c1	i
Cc1ccc(C)c(CSC2=NCCN2C(=O)c2ccc(S(=O)(=O)N3CCCC3)cc2)c1	i
COc1ccc(CNc2ccc3c(c2)ncn3C(C)(C)C)cc1OC	i
Cc1cccc(NS(=O)(=O)c2cccc3cccnc23)c1C	i
Cc1nc2nc(SCC(=O)N3CCC(C)CC3)nn2c(C)c1Cc1ccc(Cl)cc1	i
CCOc1ccc(-c2cn3ccsc3n2)cc1	i
CCCN=C(NS(=O)(=O)c1ccc(C)cc1)c1ccc(F)cc1	i
Cc1nc(-c2ccccc2)nc(Cl)c1CC(=O)O	i
CN1CCN(C(=O)CC[C@@H]2CNC(=O)[C@@H]3C[C@H](NCc4cn(C)c5ccccc45)CN23)CC1	i
Cc1cc(=O)c2c([nH]1)C(O)=C(CN(C)C)C(=O)C2=O	43%*
COc1ccc2cc3cc(C(=O)Nc4ccc(F)cc4Cl)oc3nc2c1	i
CCC(=O)N1CCc2cc(S(=O)(=O)NC(C(=O)NC3CCCCC3C)C(C)C)ccc21 (stereo not drawn)	i
Cc1ccc(N=Cc2c(Nc3cccc(Cl)c3)nc3c(C)cccn3c2=O)cc1	i
CN1CCN([C@H]2[C@@H]3OC[C@@H](O3)[C@@H](NC(=O)Nc3ccccc3)[C@@H]2O)CC1	35%*
CN=C1S/C(=C\c2cn(CC(=O)O)c3ccccc23)C(=O)N1C	i
COc1ccc([N+](=O)[O-])cc1-n1cccc1	39%*
COc1ccc(OCC(=O)Nc2cc([N+](=O)[O-])ccc2C)cc1	i
SMILES	ST2 IL33 inh
Cn1c(=O)c2c(nc(NCc3cccnc3)n2Cc2cccc3ccccc23)n(C)c1=O	30%*
CN(CC1COCCO1)c1nc(-c2cccnc2)nc2c1cnn2C (stereo not drawn)	34%*
Cc1cccc(OCC(=O)Nc2sc3c(c2C#N)CCC3)c1C	i
Cc1ccc(Cc2c(C)nc3c(C(=O)NC4CCCC4)c[nH]n3c2=O)cc1	i
CNC(=O)CN(C1CCCCC1)S(=O)(=O)c1ccccc1	i
COc1ccc(C2SCCN2S(=O)(=O)c2ccc(C)cc2)cc1[N+](=O)[O-] (stereo not drawn)	i
CCOc1cc(/C=C2\C(=O)Nc3ccc(Br)cc32)c(Br)cc1OC	41%*
Cc1cc(NC(=O)Cc2ccc(F)cc2)nc2c1c(=O)oc1ccccc12	i
CCOc1ccc2nc(CNC(C)c3cnn(-c4ccccc4)c3C)ccc2c1 (stereo not drawn)	i
COc1ccc(C(=O)Nc2ccc(-c3nc4cc(C)ccc4o3)c(O)c2)cc1Cl	30%*
CN(C(=O)c1noc2c1CCc1ccccc1-2)c1ccccc1	i
Cc1noc(C)c1C1CCCN1C(=O)c1cnn2ccn(C)c12 (stereo not drawn)	i
Cc1ccc(-n2c(SCc3ccccc3)nc3c(c2=O)SCC3)cc1	30%*!
CCOc1ccc(NC2=CC(=NS(=O)(=O)c3ccccc3)c3ccccc3C2=O)cc1	77%*
Cc1cccc(-c2nc(S(=O)(=O)c3ccccc3)c(N3CCOCC3)o2)c1	i
Nc1ccc(-c2ccc(F)cc2Cl)cn1	35%*
Cc1ccccc1N1C(N)=C(C#N)C(c2ccc(F)cc2)C2=C1CCCC2=O (stereo not drawn)	i
O=C1CC(NS(=O)(=O)N2CCCCC2)CN1CCCc1ccccc1 (stereo not drawn)	i
O=C(Nc1cccc([N+](=O)[O-])c1)c1ccc(S(=O)(=O)N2CCCCC2)cc1	i
COc1ccc2cc(C(=O)Nc3ccccc3)c(=Nc3ccc(C#N)cc3)oc2c1	i
COc1ccc2cccc(O)c2n1	i
COc1cc(C=Nc2cccc(C(C)=O)c2)cc(OC)c1OC	i
CC1=CC(=O)/C(=C\c2c(O)cc(C)oc2=O)C(=O)O1	i
Cc1ccc(NC(=O)CSc2cn(CCNC(=O)c3ccc(F)cc3)c3ccccc23)c(C)c1	i
COc1ccc(/C=C2/C(=O)c3ccc(C(=O)O)cc3C2=O)cc1OC	i
SMILES	ST2 IL33 inh
OCCN(Cc1ccccc1)Cc1ccccc1	i
COc1cc(C2C3=C(CCCC3=O)NC3=C2C(=O)c2ccccc23)ccc1O (stereo not drawn)	i
O=[N+]([O-])c1cc(N=Cc2nc(-c3ccccc3F)oc2O)ccc1Cl	i
COc1ccc(CN2CCN(c3ccccc3OC)CC2)cc1OC	30%*
Cc1ccc(C(=O)Nc2ccc(S(=O)(=O)Nc3ncccn3)cc2)o1	i
c1ccc(OCCCN2CCOCC2)cc1	i
CCN(CC)c1ccc(/C=C2\SC(=O)N(CC(=O)N3CCOCC3)C2=O)cc1	i
O=C(COc1ccc(/C=C2\NC(=O)N(Cc3ccc(Cl)cc3)C2=O)cc1)Nc1ccc(F)cc1	i
CCn1c(CC2CCN(C(=O)c3cccc4c3OCC4)CC2)nn(C)c1=O	i
CN(C)c1ccc(/C=C2\c3cc([N+](=O)[O-])ccc3-c3c2cc([N+](=O)[O-])cc3[N+](=O)[O-])cc1	i
Cc1ccc(OCCOCCN2CCCCC2)c(Br)c1	i
Cc1c(CN2CCC(n3nccc3NC(=O)c3ccccc3Cl)CC2)[nH]c2ccccc12	i
COc1ccc(NC(=O)O[C@@H]2CO[C@H]3[C@@H]2OC[C@@H]3Nc2nccc(-c3ccc4c(c3)OCO4)n2)cc1	i
COc1ccc(S(=O)(=O)N2CCCC(C(=O)N3CCCC3)C2)cc1 (stereo not drawn)	i
COCc1[nH]nc2c1C(c1cc(OC)c(OC)cc1OC)C(C#N)=C(N)O2 (stereo not drawn)	i
COc1cc(NCCNC(=O)c2ccncc2)ncn1	i
Cc1ccc2nc(-c3ccccn3)c(Nc3ccc4c(c3)OCCO4)n2c1	31%*
CN1C[C@@H](NC(=O)CC(C)(C)CC(=O)O)C[C@H]1c1nc(-c2ccccn2)no1	i
CCSc1nc(CC(=O)NCc2cc(CC)no2)cs1	i
CCCOc1ccccc1C1NC(=O)NC(C)=C1C(=O)OCCSC (stereo not drawn)	i
Cc1ccc(C2=NNC3(S2)C(=O)Nc2ccc(C)cc23)cc1 (stereo not drawn)	44%*
COc1ccc(/C=C2/SC(=O)N(CC(=O)Nc3cc(C)on3)C2=O)cc1OC	35%*
COc1ccc(-n2ncc3c(N4CCN(c5ccc(C(C)=O)cc5)CC4)ncnc32)cc1	i
Cc1ccc(CSC2=NCCN2C(=O)C2CCCC2)cc1	i
N=C1S/C(=C/c2ccc(-c3ccccc3[N+](=O)[O-])o2)C(=O)N1c1nonc1N	i
CCCN(CCC)S(=O)(=O)c1cc(Br)cc2c1N(C(C)=O)C(C)C2 (stereo not drawn)	i
O=C(CSc1nc2c(c(=O)n1-c1ccc(Cl)cc1)SCC2)N1CCc2ccccc21	i
COc1ccc(OCC(O)CN2CCN(c3ccccc3F)CC2)c(C(C)(C)C)c1 (stereo not drawn)	i
COCc1nc(N(C)Cc2cnn(-c3ccc(F)cc3)c2)c2cnn(C)c2n1	i
Cn1c(C(=O)Nc2cccc(Cl)c2)cc2c(=O)n3ccccc3nc21	i
